Screens (PubChem)
Most compounds without a hit are left out; they make up all but 3.9% or so of the library.
SUMO Mot1 rescue: yeast Mot1-301 growth rescue at high temperature, primary screen, SUMOylation pathway inhibitor project, S. cerevisiae, ATP luminescence, 38.5C | S. cerevisiae Mot1-301 growth rescue; percent above DMSO median, 100 means doubled | growth rescue, % at 18.8 µM | actives 1% (n = 320,000);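 active = every valid replicate shows activation above 250% relative to neutral control wells; inactive = the rest, any valid replicate at or below 250%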
NSD2 HMT inh: NSD2 histone methyltransferase inhibitors, primary screen, biochemical, AlphaScreen, single concentration, set 2 | Histone-lysine N-methyltransferase NSD2 (Homo sapiens), O96028 | NSD2 peptide methylation, 120 min | inhibition, % at 12.5 µM | actives 0.54% (n = 310,000); in the data active = inhibition above about 50%
CASP6 VEID inh: human caspase-6 inhibitors, primary screen, biochemical, VEID-R110 fluorescence, single point, set 2 | actives 0.53% (n = 350,000) | purified caspase-6, Z-VEID-R110 cleavage fluorescence | P55212 | inhibition, % at 12.5 µM;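 active = mean inhibition across replicates at least about 35%, with every replicate also reaching that limit, limit read from the data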
N-glyco inh: increase of ERlucT glycosylation luciferase signal, primary screen, N-linked glycosylation inhibitor project, D54 ERlucT cells, luminescence, set 2; reporter increase, % at 12.5 µM; D54 ERlucT glycosylation luciferase reporter, 24 h; percent of 100 nM tunicamycin response; actives 0.23% (n = 360,000); AID 588692, 2011;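 active = mean luciferase reporter signal, scaled so untreated is 0 and the glycosylation-blocking control 100, at or above a set limit in every replicate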;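 also: luciferase carries N-glycosylation sites so blocking glycosylation raises the light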
ALR H2O2 inh: inhibitors of human ALR sulfhydryl oxidase, primary screen, biochemical, H2O2 detection, HRP-luminol luminescence, single point; purified ALR, DTT oxidation; inhibition, % (concentration not given with the values); actives 3.8% (n = 290,000); FAD-linked sulfhydryl oxidase ALR (Homo sapiens), P55789; AID 485317, 2010;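 active = mean replicate inhibition above about 79%, with every replicate also reaching it, limit read from the data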
CDK5 p35 inh: inhibitors of human CDK5/p35 kinase, primary screen, biochemical, single concentration; Cyclin-dependent kinase 5 (Homo sapiens) + Cyclin-dependent kinase 5 activator 1 (Homo …; Recombinant CDK5/p35, ADP-Glo luminescence, 60 min; inhibition, % at 10 µM; actives 0.01% (n = 330,000);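 active = highest replicate inhibition of at least 50% and at least 75% of replicates reaching 50%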
Target sequence (Q00535 whole entry, looked up): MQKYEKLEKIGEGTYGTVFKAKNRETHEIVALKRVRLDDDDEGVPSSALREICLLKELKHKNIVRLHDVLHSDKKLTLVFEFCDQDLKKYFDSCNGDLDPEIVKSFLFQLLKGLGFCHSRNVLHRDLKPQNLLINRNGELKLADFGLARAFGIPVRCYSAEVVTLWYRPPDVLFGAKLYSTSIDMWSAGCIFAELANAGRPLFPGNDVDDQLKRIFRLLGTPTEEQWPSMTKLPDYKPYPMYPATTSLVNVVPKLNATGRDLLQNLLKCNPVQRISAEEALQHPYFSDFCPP
Target sequence (Q15078 whole entry, looked up): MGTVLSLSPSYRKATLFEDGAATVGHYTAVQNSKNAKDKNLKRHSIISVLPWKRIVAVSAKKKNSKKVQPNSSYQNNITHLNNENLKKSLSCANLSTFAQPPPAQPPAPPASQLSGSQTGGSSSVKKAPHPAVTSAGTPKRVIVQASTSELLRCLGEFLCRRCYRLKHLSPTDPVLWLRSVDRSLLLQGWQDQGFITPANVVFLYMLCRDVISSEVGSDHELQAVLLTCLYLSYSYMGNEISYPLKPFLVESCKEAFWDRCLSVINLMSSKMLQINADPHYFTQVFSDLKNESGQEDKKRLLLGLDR
Hits are given with their value; – = inactive; · = no result shown.

SMILES	SUMO Mot1 rescue	NSD2 HMT inh	CASP6 VEID inh	N-glyco inh	ALR H2O2 inh	CDK5 p35 inh
CN(C)CCCNC(=O)C[C@H]1CC[C@@H](NC(=O)Cc2cccnc2)[C@@H](CO)O1	·	·	–	·	·	·
CCCCc1ccc(NC(=O)CSCc2cc(=O)[nH][nH]2)cc1	–	–	·	–	78.8	–
Clc1ccc(N2N=C(c3cccs3)CC2c2ccco2)cc1 (stereo unspecified)	–	–	·	–	–	–
COc1ccc(Cl)cc1NC(=O)CN1CCN(S(=O)(=O)c2ccc(F)cc2)CC1	–	–	–	–	–	–
COc1ccc(-c2cc(-c3ccccc3)no2)cc1	–	·	–	–	–	–
O=C(CSc1ncnc2ccccc12)NCC(=O)c1ccccc1	–	–	–	–	96.9	–
COc1ccc(NC2CCCN(C(=O)c3cc4ncccn4n3)C2)cc1 (stereo unspecified)	–	–	–	–	100	–
CN1CCN(Cc2c(O)ccc3cc(Br)ccc23)CC1	–	–	–	·	78	·
O=C(O)CCC(=O)NCCn1c(-c2ccccc2)csc1=Nc1ccccc1	–	–	–	–	92.2	–
CCOc1ccc2c(c1)C(C)=CC(C)(C)N2C(=O)Nc1ccccc1F	–	65	–	–	–	–
COc1ccc(NC(=O)Nc2ccc3c(c2)C(=O)N([C@@H](C)CO)C[C@@H](C)[C@H](CN(C)C(=O)NC2CCCCC2)O3)cc1	·	·	–	·	·	·
CCOC(=O)C1C(=O)C=C(/C=C/c2ccc(N(C)C)cc2)CC1c1ccccc1 (stereo unspecified)	–	–	·	–	–	–
Cc1cccc(C)c1-n1cccc1/C=C1\SC(=S)N(c2cccc(C(=O)O)c2)C1=O	–	–	37	–	–	–
COc1ccc(NC(=O)CSc2ccc(NC(C)=O)cc2)cc1S(=O)(=O)N1CCCCC1	–	–	·	–	99	–
COC(=O)c1ccccc1C(=O)N1CCCC(C(=O)c2ccc(OC)c(OC)c2)C1 (stereo unspecified)	–	–	–	–	–	–
COc1ccc(-c2csc(NNC3=NCCCCC3)n2)cc1	–	–	–	·	–	·
CCOC(=O)C1CCCN(C(=S)Nc2ccc(Nc3ccccc3)cc2)C1 (stereo unspecified)	–	–	–	–	97	–
CC(=O)Nc1sc(C)c(C)c1C(=O)OCC(=O)Nc1ccccc1	–	–	–	85	–	–
Cc1cccc(NC(=O)Nc2cnccn2)c1	–	–	–	–	–	–
Cc1ccc(S(=O)(=O)N(C)C[C@H]2Oc3ccc(NS(C)(=O)=O)cc3C(=O)N([C@H](C)CO)C[C@@H]2C)cc1	·	·	–	·	·	·
CCOc1ccc(-n2c(C)cc(C(=O)CCl)c2C)cc1	–	–	–	41	·	–
COc1ccc(NC(=O)CSc2nncs2)cc1S(N)(=O)=O	–	–	–	–	–	–
O=C(NCCc1ccncc1)[C@H]1[C@H](CO)[C@H]2Cn3c(ccc(-c4ccncc4)c3=O)[C@H]2N1C(=O)C1CC1	·	·	–	·	·	·
O=C(Nc1ccc2ccccc2c1)c1ccccc1Cl	·	–	–	–	·	·
COc1cccc(S(=O)(=O)N(C)C[C@@H]2Oc3ncc(C#CCN(C)C)cc3C(=O)N([C@@H](C)CO)C[C@@H]2C)c1	·	·	–	·	·	·
SMILES	SUMO Mot1 rescue	NSD2 HMT inh	CASP6 VEID inh	N-glyco inh	ALR H2O2 inh	CDK5 p35 inh
COc1ccc2c(c1)OC[C@H]1[C@H]2N2C(=O)c3cc(OC)ccc3NC(=O)[C@@]2(C)[C@H]1c1ccccc1	356	·	–	–	·	–
C[C@@H]1CN([C@H](C)CO)C(=O)c2cc(NC(=O)Nc3cccc4ccccc34)ccc2O[C@@H]1CN(C)S(=O)(=O)c1ccc(Cl)cc1	·	·	–	·	·	·
COc1cc(C(=O)COC(=O)CNC(=O)C2CCCCC2)cc(OC)c1OC	270	–	·	–	–	–
CSc1ccc(/C=N/Nc2cccc(C(=O)O)c2)cc1	·	99	·	–	·	–
COc1cccc(NC(=S)NNC(=O)Cn2nc([N+](=O)[O-])cc2C)c1	–	–	–	–	–	–
COc1ccccc1NC(=O)COC(=O)c1c(NC(C)=O)sc(C)c1C	·	–	–	–	·	·
CCc1ccc(/C=N/NC(=O)Cc2cccn2C)cc1	–	–	–	–	96.1	–
S=C(NCC1CCCO1)N1CCN(c2cccc(Cl)c2)CC1 (stereo unspecified)	–	·	–	–	–	–
COC(=O)c1ccc(COc2ccc(/C=N/Nc3cccc(C(=O)O)c3)cc2)cc1	–	–	–	–	–	–
Nc1cc([N+](=O)[O-])ccc1O	–	–	–	–	99.1	–
Cc1nn(-c2ccccc2)c(Cl)c1/C=N/NC(=O)OC(C)(C)C	–	–	–	–	–	–
O=C(CSc1nnc(-c2cnccn2)n1Cc1ccco1)c1ccccc1	–	–	·	–	87	–
CC(C)c1ccc(/C=C2\CC/C(=C\C=N\N(C)C)C2=O)cc1	–	–	·	–	96	–
CCCCNC(=O)c1ccc(CS(=O)(=O)c2ccc(C)cc2)o1	–	–	–	–	79	–
COc1ccc2c(c1)OC[C@H]1[C@H]2N2C(=O)c3ccc(C)cc3NC(=O)[C@@]2(C)[C@H]1c1ccccc1	356	·	·	48	–	–
O=C(NNc1ccc([N+](=O)[O-])cc1)c1ccco1	–	–	–	–	99	–
C[C@@H]1CN([C@@H](C)CO)C(=O)c2cc(NC(=O)NC3CCCCC3)ccc2O[C@@H](C)CCCCO[C@H]1CN(C)C	·	·	–	·	·	·
COc1cccc(N2CCN(c3ccc4nnc(CCC(=O)Nc5ccccn5)n4n3)CC2)c1	–	–	–	–	95	–
Cc1ccc(S(=O)(=O)N(C)C[C@H]2Oc3c(NC(=O)c4ccncc4)cccc3C(=O)N([C@H](C)CO)C[C@@H]2C)cc1	·	·	–	·	·	·
CCN(CC)c1ccc(NC(=O)c2ccco2)c(C)c1	–	–	·	–	99	–
O=C(N/N=C/c1ccc(Cl)cc1)Nc1ccccc1	–	–	·	–	·	–
CC(C)CC#Cc1ccc2c(c1)O[C@@H](CN(C)C(=O)C1CCC1)[C@@H](C)CN([C@@H](C)CO)S2(=O)=O	·	·	–	·	·	·
COc1ccccc1Cn1c(/C=C/c2ccccc2)nc2ccccc21	407.7	–	·	–	·	–
O=C(Nc1ccccc1)C1CCCCC1	–	–	·	–	–	–
O=C(Nc1ccccc1)N[C@@H]1CC[C@@H](CCNS(=O)(=O)c2cccc(F)c2)O[C@H]1CO	·	·	–	·	·	·
COc1cc(/C=C(\C#N)C(=O)NC(C)C)cc(Cl)c1O	–	·	–	–	97.2	–
CN(C)c1ccc(N=Cc2ccco2)cc1	–	·	·	–	94	–
CC1S/C(=N/N=C2CCCCC2)NC1=O (stereo unspecified)	–	–	–	–	–	–
Cc1c(O)c(CN(C)C)cc2c1oc(=O)c1ccccc12	–	–	–	–	96.6	–
CN(C)c1ccc(O)c2c1CC1CC3[C@@H](N(C)C)C(=O)C(C(N)=O)=C(O)[C@]3(O)C(=O)C1=C2O (stereo partly specified)	–	·	66	–	·	–
